# In paper PMC7862700, “An all-to-all approach to the identification of sequence-specific readers for epigenetic DNA modifications on cytosine”:
# How the values were obtained:
# Assay in all cases: DAPPL (digital affinity profiling via proximity ligation, sequencing); 10 mM Tris-HCl pH 7.5, 50 mM NaCl, 1 mM DTT, 4% glycerol, room temperature, 30 min; GST-TFs on glutathione beads, 16-mer random dsDNA library, 0.1% formaldehyde crosslink after washing; high values mean tight binding
# FEV = target: T1, FEV (Homo sapiens, UniProt Q99581 1-238); details: protein: recombinant; tags: N-terminal GST; dsDNA, one strand shown
# T1 sequence: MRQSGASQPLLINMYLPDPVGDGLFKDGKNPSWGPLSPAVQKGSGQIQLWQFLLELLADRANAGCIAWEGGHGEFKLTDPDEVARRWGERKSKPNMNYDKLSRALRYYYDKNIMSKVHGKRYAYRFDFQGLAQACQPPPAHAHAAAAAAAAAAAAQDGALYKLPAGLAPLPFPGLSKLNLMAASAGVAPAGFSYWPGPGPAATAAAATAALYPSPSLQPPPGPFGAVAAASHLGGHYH
# Procedure, shortened: (§1)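 Binding signal is each hexamer's read frequency for a factor divided by its frequency in the tag-only sample. The factors were GST-fused human transcription factors from yeast, captured on glutathione beads, DNA-barcoded and pooled with that sample. Pools were incubated with 200 nmole of a random double-stranded 16-mer DNA library in Tris/NaCl/DTT/glycerol buffer at room temperature for 30 min, then washed, crosslinked with 0.1% formaldehyde, proximity-ligated with BsaI/T4 ligase (1 h, 37 °C), PCR-amplified and sequenced on an Illumina NextSeq500.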
# ETV5 = ETV5 (Homo sapiens, UniProt P41161 1-510); details: protein: recombinant; tags: N-terminal GST; dsDNA, one strand shown
# Chain of ETV5 (P41161 whole entry): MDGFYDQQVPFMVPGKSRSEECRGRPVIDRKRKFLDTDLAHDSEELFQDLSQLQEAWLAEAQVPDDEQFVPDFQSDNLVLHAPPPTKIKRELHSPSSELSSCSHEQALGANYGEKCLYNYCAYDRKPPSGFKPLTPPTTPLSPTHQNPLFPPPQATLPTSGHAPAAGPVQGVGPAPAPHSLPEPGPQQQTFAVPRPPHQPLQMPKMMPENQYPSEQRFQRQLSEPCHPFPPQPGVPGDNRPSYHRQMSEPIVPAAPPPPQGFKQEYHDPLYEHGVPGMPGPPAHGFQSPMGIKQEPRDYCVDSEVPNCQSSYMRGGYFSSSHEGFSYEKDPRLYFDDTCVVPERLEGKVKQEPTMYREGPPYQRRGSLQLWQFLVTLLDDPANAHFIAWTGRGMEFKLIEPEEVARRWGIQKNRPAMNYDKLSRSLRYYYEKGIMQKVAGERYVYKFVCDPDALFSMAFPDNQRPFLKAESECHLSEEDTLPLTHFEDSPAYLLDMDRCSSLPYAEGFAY
# Procedure, shortened: as §1
# HSF1 = HSF1 (Homo sapiens, UniProt Q00613 1-529); details: protein: recombinant; tags: N-terminal GST; chain copies: 3; dsDNA, one strand shown
# Chain of HSF1 (Q00613 whole entry): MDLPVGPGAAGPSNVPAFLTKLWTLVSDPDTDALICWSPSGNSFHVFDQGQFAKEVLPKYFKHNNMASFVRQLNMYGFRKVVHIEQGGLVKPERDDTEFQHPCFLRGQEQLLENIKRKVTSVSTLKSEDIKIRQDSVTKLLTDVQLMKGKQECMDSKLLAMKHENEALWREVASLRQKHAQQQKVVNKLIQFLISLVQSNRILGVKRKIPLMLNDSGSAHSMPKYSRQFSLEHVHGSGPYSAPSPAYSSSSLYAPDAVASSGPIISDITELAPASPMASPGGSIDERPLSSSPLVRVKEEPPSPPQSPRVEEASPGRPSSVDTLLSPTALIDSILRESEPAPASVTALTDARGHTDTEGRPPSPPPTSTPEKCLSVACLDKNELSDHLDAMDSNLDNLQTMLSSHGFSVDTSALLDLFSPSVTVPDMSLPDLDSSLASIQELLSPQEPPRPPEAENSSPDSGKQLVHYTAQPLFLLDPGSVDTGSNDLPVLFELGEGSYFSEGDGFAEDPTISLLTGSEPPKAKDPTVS
# Procedure, shortened: as §1
# SPIC = target: T2, SPIC (Homo sapiens, UniProt Q8N5J4 1-248); details: protein: recombinant; tags: N-terminal GST; dsDNA, one strand shown
# T2 sequence: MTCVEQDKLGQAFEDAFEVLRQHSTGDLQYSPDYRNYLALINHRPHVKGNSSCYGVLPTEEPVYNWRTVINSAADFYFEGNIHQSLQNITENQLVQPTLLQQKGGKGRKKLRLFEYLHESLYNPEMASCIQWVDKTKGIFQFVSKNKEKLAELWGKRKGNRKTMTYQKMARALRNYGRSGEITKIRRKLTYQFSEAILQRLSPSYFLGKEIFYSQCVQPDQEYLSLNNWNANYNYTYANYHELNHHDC
# Procedure, shortened: as §1
# ELF4 = ELF4 (Homo sapiens, UniProt Q99607 1-663); details: protein: recombinant; tags: N-terminal GST; dsDNA, one strand shown
# Chain of ELF4 (Q99607 whole entry): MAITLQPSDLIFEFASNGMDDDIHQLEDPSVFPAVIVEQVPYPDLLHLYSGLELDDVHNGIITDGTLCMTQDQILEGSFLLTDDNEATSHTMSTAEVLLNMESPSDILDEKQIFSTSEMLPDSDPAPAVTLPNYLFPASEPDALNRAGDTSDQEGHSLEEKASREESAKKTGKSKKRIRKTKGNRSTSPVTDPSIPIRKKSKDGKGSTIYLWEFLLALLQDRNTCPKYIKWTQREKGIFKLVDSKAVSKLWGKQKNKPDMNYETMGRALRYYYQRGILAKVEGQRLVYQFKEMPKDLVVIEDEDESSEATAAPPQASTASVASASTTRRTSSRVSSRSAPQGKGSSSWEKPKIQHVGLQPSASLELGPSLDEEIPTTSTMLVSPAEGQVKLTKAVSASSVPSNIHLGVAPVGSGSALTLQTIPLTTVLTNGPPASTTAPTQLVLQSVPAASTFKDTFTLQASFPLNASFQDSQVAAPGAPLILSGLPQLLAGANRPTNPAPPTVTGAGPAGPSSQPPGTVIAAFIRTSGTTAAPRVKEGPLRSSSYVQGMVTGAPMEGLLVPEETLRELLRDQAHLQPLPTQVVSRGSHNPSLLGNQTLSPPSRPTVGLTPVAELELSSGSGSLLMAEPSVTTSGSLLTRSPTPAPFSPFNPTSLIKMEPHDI
# Procedure, shortened: as §1
# ELK4 = target: T3, ELK4 (Homo sapiens, UniProt P28324-2 1-405); details: protein: recombinant; tags: N-terminal GST; dsDNA, one strand shown
# T3 sequence: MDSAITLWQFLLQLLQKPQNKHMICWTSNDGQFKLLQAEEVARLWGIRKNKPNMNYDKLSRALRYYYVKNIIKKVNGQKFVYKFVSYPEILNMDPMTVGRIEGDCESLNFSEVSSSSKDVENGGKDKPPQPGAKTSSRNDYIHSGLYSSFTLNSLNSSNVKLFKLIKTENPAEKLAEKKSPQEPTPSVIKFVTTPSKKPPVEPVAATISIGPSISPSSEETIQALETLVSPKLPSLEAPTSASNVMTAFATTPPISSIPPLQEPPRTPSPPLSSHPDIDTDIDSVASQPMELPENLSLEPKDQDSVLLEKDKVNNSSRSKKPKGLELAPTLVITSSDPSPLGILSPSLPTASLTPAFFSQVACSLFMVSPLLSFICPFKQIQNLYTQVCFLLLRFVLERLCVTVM
# Procedure, shortened: as §1
# ETV2 = target: T4, ETV2 (Homo sapiens, UniProt O00321 1-342); details: protein: recombinant; tags: N-terminal GST; dsDNA, one strand shown
# T4 sequence: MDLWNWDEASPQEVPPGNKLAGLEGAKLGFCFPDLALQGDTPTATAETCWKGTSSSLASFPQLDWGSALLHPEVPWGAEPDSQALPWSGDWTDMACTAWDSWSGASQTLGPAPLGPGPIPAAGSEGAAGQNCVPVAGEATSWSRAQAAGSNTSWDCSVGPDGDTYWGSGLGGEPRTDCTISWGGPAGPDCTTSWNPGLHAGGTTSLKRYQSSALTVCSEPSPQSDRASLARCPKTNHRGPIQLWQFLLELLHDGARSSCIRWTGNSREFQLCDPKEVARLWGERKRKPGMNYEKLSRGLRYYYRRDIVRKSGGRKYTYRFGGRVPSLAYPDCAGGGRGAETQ
# Procedure, shortened: as §1
# CRX = CRX (Homo sapiens, UniProt O43186 1-299); details: protein: recombinant; tags: N-terminal GST; dsDNA, one strand shown
# Chain of CRX (O43186 whole entry): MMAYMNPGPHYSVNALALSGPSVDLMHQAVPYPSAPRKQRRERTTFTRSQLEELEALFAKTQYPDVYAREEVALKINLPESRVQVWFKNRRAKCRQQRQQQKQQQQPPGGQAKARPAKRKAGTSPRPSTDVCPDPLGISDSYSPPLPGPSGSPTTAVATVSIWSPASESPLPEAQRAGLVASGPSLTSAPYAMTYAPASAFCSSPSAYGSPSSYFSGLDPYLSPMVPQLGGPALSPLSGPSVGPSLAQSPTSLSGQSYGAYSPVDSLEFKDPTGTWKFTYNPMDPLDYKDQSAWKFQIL
# Procedure, shortened: as §1
# ETV1 = ETV1 (Homo sapiens, UniProt P50549 1-477); details: protein: recombinant; tags: N-terminal GST; dsDNA, one strand shown
# Chain of ETV1 (P50549 whole entry): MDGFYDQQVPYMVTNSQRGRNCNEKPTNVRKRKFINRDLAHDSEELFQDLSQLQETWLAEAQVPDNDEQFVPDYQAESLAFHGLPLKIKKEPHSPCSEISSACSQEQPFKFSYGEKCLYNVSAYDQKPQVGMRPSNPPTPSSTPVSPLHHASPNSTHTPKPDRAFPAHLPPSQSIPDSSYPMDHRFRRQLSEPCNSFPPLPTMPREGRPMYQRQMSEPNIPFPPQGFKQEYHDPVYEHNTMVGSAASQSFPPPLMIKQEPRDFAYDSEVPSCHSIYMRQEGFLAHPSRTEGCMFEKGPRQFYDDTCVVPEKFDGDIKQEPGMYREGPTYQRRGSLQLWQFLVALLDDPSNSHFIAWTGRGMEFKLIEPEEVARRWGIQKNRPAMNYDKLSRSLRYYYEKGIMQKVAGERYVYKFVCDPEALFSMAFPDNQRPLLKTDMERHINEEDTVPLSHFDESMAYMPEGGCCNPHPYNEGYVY
# Procedure, shortened: as §1
# ERF = target: T5, ERF (Homo sapiens, UniProt P50548 1-548); details: protein: recombinant; tags: N-terminal GST; dsDNA, one strand shown
# T5 sequence: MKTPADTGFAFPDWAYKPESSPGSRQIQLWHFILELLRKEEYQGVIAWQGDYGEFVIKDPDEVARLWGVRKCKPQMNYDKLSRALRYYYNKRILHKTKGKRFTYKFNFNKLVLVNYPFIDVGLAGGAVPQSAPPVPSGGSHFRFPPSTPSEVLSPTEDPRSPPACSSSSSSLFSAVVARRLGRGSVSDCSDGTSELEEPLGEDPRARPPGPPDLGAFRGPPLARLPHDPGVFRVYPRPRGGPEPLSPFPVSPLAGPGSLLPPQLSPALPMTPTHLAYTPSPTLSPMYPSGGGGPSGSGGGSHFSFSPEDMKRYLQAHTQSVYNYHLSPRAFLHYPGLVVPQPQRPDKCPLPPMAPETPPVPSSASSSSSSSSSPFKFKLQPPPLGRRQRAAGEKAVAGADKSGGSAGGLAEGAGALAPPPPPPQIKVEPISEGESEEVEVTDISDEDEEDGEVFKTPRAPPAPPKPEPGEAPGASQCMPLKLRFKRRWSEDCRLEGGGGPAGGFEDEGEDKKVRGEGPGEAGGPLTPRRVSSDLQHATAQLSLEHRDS
# Procedure, shortened: as §1
# ETV3L = target: T6, ETV3L (Homo sapiens, UniProt Q6ZN32 1-361); details: protein: recombinant; tags: N-terminal GST; dsDNA, one strand shown
# T6 sequence: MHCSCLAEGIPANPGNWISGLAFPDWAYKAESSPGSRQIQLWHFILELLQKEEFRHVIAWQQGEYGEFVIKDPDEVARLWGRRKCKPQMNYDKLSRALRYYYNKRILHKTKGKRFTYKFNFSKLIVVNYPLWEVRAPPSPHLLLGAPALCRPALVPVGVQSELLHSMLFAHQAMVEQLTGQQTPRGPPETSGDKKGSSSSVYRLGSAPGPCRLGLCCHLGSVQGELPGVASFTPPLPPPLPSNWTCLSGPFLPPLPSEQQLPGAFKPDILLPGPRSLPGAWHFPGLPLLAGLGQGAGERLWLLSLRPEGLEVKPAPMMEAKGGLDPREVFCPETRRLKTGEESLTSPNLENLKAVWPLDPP
# Procedure, shortened: as §1
# ETS2 = target: T7, ETS2 (Homo sapiens, UniProt P15036 1-469); details: protein: recombinant; tags: N-terminal GST; dsDNA, one strand shown
# T7 sequence: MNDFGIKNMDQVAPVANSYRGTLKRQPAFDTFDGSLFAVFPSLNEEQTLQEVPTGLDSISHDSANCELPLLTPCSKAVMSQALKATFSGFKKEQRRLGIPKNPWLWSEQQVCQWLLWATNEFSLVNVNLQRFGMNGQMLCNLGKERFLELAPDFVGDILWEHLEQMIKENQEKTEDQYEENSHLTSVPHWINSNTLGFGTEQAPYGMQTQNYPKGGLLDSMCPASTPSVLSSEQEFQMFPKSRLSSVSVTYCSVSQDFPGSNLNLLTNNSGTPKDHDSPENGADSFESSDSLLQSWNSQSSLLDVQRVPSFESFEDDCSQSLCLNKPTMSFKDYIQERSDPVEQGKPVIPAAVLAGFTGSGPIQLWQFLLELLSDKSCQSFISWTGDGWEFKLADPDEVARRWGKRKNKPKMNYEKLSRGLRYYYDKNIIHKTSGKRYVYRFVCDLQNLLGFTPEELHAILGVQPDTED
# Procedure, shortened: as §1
# SPDEF = target: T8, SPDEF (Homo sapiens, UniProt O95238 1-335); details: protein: recombinant; tags: N-terminal GST; dsDNA, one strand shown
# T8 sequence: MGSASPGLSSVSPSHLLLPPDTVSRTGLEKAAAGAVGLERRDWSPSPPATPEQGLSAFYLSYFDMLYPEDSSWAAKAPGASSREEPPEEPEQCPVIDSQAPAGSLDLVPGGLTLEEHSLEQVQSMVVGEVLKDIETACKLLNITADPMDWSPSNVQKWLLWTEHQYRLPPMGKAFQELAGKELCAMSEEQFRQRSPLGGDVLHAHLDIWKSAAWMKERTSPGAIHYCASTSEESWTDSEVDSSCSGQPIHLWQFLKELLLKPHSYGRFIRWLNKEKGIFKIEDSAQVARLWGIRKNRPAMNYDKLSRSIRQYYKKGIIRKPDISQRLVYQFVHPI
# Procedure, shortened: as §1
# ETV7 = target: T9, ETV7 (Homo sapiens, UniProt Q9Y603 1-341); details: protein: recombinant; tags: N-terminal GST; dsDNA, one strand shown
# T9 sequence: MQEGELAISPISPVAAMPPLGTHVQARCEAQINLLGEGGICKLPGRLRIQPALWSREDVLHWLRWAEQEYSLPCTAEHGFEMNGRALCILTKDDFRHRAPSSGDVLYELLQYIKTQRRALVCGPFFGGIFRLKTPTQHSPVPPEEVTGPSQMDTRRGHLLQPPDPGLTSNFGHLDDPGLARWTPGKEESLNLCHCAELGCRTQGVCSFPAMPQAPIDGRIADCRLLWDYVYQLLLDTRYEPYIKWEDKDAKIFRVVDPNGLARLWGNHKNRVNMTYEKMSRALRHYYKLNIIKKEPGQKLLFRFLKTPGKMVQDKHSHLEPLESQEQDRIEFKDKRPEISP
# Procedure, shortened: as §1
# ELF5 = target: T10, ELF5 (Homo sapiens, UniProt Q9UKW6-2 1-255); details: protein: recombinant; tags: N-terminal GST; dsDNA, one strand shown
# T10 sequence: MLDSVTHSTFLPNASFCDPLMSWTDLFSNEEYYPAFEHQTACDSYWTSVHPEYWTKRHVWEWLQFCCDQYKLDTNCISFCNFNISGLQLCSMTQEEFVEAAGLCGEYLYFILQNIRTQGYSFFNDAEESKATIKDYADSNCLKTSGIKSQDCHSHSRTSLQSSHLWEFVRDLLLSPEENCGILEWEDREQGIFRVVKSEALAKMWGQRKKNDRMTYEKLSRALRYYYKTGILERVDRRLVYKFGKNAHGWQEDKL
# Procedure, shortened: as §1
# ETV3 = target: T11, ETV3 (Homo sapiens, UniProt P41162-2 1-143); details: protein: recombinant; tags: N-terminal GST; dsDNA, one strand shown
# T11 sequence: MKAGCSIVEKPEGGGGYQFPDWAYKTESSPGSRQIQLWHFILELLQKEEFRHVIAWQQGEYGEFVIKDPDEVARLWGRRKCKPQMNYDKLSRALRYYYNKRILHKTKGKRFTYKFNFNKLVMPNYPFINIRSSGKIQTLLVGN
# Procedure, shortened: as §1
# ETV6 = ETV6 (Homo sapiens, UniProt P41212 1-452); details: protein: recombinant; tags: N-terminal GST; dsDNA, one strand shown
# Chain of ETV6 (P41212 whole entry): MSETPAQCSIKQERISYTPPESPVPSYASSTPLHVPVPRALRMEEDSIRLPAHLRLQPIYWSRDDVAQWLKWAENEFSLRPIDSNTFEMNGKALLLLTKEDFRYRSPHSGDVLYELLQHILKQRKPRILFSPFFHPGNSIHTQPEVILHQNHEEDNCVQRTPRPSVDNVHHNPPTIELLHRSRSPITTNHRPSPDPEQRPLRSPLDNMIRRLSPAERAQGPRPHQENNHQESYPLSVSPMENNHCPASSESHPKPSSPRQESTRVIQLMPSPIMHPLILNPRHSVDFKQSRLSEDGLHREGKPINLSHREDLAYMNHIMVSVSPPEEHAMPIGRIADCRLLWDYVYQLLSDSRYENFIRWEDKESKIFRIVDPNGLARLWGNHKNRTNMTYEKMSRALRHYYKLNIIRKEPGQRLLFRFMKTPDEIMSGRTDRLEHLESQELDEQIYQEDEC
# Procedure, shortened: as §1
sequence,measurement,setting,value
TGATTT,binding signal,FEV,"1.26 fold enrichment (6-mer frequency, TF over GST control)"
same,binding signal,ETV5,"1.27 fold enrichment (6-mer frequency, TF over GST control)"
same,binding signal,HSF1,"1.27 fold enrichment (6-mer frequency, TF over GST control)"
same,binding signal,SPIC,"1.39 fold enrichment (6-mer frequency, TF over GST control)"
same,binding signal,ELF4,"1.23 fold enrichment (6-mer frequency, TF over GST control)"
same,binding signal,ELK4,"1.2 fold enrichment (6-mer frequency, TF over GST control)"
same,binding signal,ETV2,"1.29 fold enrichment (6-mer frequency, TF over GST control)"
same,binding signal,CRX,"1.35 fold enrichment (6-mer frequency, TF over GST control)"
same,binding signal,ETV1,"1.31 fold enrichment (6-mer frequency, TF over GST control)"
same,binding signal,ERF,"1.17 fold enrichment (6-mer frequency, TF over GST control)"
same,binding signal,ETV3L,"1.29 fold enrichment (6-mer frequency, TF over GST control)"
same,binding signal,ETS2,"1.28 fold enrichment (6-mer frequency, TF over GST control)"
same,binding signal,SPDEF,"1.21 fold enrichment (6-mer frequency, TF over GST control)"
same,binding signal,ETV7,"1.24 fold enrichment (6-mer frequency, TF over GST control)"
same,binding signal,ELF5,"1.23 fold enrichment (6-mer frequency, TF over GST control)"
same,binding signal,ETV3,"1.24 fold enrichment (6-mer frequency, TF over GST control)"
same,binding signal,ETV6,"1.23 fold enrichment (6-mer frequency, TF over GST control)"
